The nature of assay [1]: qHTS assay for small molecule antagonists of peroxisome proliferator-activated receptor delta signaling (AID 588535; active = well fitted inhibition curve with a large enough effect in the signal ratio, with a control signal flat, not every such curve was filed as active; the % refers to the signal ratio;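 for max response: cells co-treated with a PPAR-delta agonist as stimulator during compound exposure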). Particulars: HEK293T PPARd-UAS-bla, beta-lactamase FRET ratio, 18 h; 460 nm channel. Put shortly:
(§1)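 Cell-based beta-lactamase assay in antagonist mode: 4000 HEK293T PPAR-delta-UAS-bla cells per well, 5 hr preincubation then 18 hr compound incubation at 37 C. IC50 obtained by Hill equation fitting.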
Background: Quantitative high-throughput screening tests each substance at several concentrations.

The target of assay [2] is Peroxisome proliferator-activated receptor delta (Homo sapiens) (UniProt Q03181). The assay is described as above. An outline of the steps: as §1
For assay [3], the target named is Vitamin D3 receptor (Homo sapiens) (UniProt P11473). Nature of the assay: qHTS assay for small molecule antagonists of vitamin D receptor signaling (AID 588541; calls by dose curve;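 note: receptor activated by calcitriol during compound treatment; series mostly up to about 77 µM; % is set by controls: 0 for no effect and ±100 for the full control effect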). An outline of the steps:
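Antagonist-mode beta-lactamase reporter assay: HEK293T VDR-UAS-bla cells were exposed to titrated compound alongside 1-alpha,25-dihydroxyvitamin D3 at 3 nM final for 16 h. Values were normalized to the 50 nM agonist control and DMSO basal, with IC50 and efficacy from Hill equation fits.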

The target is the same in assay [4]. Nature of the assay: qHTS assay for small molecule agonists of vitamin D receptor signaling (AID 588543; calls by dose curve;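 note: 0% = DMSO basal and 100% = reference agonist control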). Put shortly: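 qHTS in agonist mode: compound titrations stimulate a VDR-driven β-lactamase reporter in HEK293T cells over 16 h at 37 °C. Response normalized to 50 nM 1α,25-dihydroxyvitamin D3 = 100%, DMSO = 0%; Hill fitting gives EC50 and maximal response.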

The nature of assay [5]: qHTS assay for small molecule agonists of retinoid X receptor alpha signaling (AID 588544; calls by dose curve;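 for activation: 0% = DMSO basal wells and 100% = reference agonist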). Particulars: HEK293T RXRa-UAS-bla, beta-lactamase reporter, 18 h; 530 nm emission.
The target of assay [6] is Retinoic acid receptor RXR-alpha (Homo sapiens) (UniProt P19793). The assay is described as above.
Assay [7] deals with Thyroid hormone receptor beta (Homo sapiens) (UniProt P10828). Nature of the assay: qHTS assay for small molecule agonists of thyroid hormone receptor beta signaling (AID 588545; calls by dose curve). Put shortly: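 HEK 293 TR-UAS-bla; agonist mode; 18 hrs, 37 C; CCF4, ex 405/em 460 and 530 nm; norm. T3 10 nM = 100%, DMSO = 0%; Hill fit → EC50, efficacy.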
Assay [8] addresses Voltage-gated inwardly rectifying potassium channel KCNH2 (Homo sapiens) (UniProt Q12809). Nature of the assay: qHTS Assay for Small Molecule Inhibitors of the Human hERG Channel Activity (AID 588834).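 Note: top concentration of the series differs between compounds; % is set by controls: 0 for no effect and ±100 for the full control effect; lower thallium flux fluorescence means stronger hERG block; nearly all actives have a fitted effect of over 50% in size.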 An outline of the steps: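 Measured: FluxOR fluorescence after thallium stimulation in U2OS cells transduced with hERG by baculovirus. Compounds pre-incubated around 10 min; medium Opti-MEM with 2% FCS. AC50 from Hill equation.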

Assay [9] is described as follows: qHTS assay for small molecule agonists of the antioxidant response element (ARE) signaling pathway (AID 651741; active = well fitted activation curve with a large enough effect in the signal ratio; the % refers to the signal ratio; note: potency is the fitted concentration of half-maximal effect). Particulars: HepG2 ARE-bla reporter, beta-lactamase FRET ratio, 16 h. Put shortly:
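Seeding 2,000 ARE-bla HepG2 cells per well preceded a 5 h incubation at 37 C/5% CO2 and a 16 h compound exposure at 37 C. Beta-lactamase reporter activity was then quantified by fluorescence after 2 h with LiveBLAzer B/G FRET substrate.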

Assay [10] in a line: qHTS assay for small molecule activators of the p53 signaling pathway (AID 651743; active = well fitted activation curve with a large enough effect in the signal ratio, not every such curve was filed as active; the % refers to the signal ratio; note: potency is the fitted concentration of half-maximal effect). Particulars: HCT-116 p53RE-bla, beta-lactamase FRET ratio, 16 h; activation: stronger effect = higher value. Put shortly: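 Screen for p53 pathway agonists uses stably transfected p53RE-bla HCT-116 cells, 4,000 per well, treated 16 h at 37 C with compounds in DMSO.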
The nature of assay [11]: qHTS assay for small molecule activators of the nuclear factor-kappa B (NF-kB) signaling pathway (AID 651749; active = well fitted activation curve with a large enough effect in the signal ratio; the % refers to the signal ratio; note: series mostly up to about 77 µM; % of control where 0% means no effect). Particulars: NF-kB-bla ME-180 cells, beta-lactamase FRET ratio, 16 h; stronger effect = higher value. An outline of the steps: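 Stably transfected ME-180 line; NF-kB response element upstream of beta-lactamase. Treatment: compound or DMSO, 16 hr. Detection: fluorescent FRET substrate.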

Assay [12] is described as follows: qHTS assay for small molecule disruptors of the mitochondrial membrane potential - 1 hr assay (AID 651754; calls by dose curve; note: potency is the fitted concentration of half-maximal effect; nearly all actives have a fitted effect of over 35% in size). Put shortly:
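Steps: seed HepG2 cells and let attach overnight; pin-transfer compound or vehicle; incubate 1 hr at 37C; add Mito-MPS dye for 30 min; read two-channel fluorescence for monomer and aggregate forms.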

Assay [13] has as its target Tumor necrosis factor (Homo sapiens) (UniProt P01375). Put plainly: qHTS assay to identify small molecules that stimulate Tumor Necrosis Factor-alpha (TNF-alpha) secretion (AID 651757; active = well fitted curve in the direction sought with a large enough effect in the signal ratio; the % refers to the signal ratio; note: 0% is about no effect). Put shortly: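 Secreted TNF-alpha from compound-treated THP-1 cells (17 hrs, 37 C) was quantified with a homogeneous time-resolved fluorescence antibody assay.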
Assay [14] is described as follows: qHTS assay to identify small molecules that stimulate interleukin-8 (IL-8) secretion (AID 651758; active = well fitted activation curve with a large enough effect in the signal ratio; the % refers to the signal ratio; note: 0% is about no effect). Put shortly:
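Secreted IL-8 measured by TR-FRET sandwich (cryptate and XL665 antibodies) from THP-1 cells exposed to compound overnight (16 hrs, 37 C).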

Assay [15] deals with Peroxisome proliferator-activated receptor alpha (Homo sapiens) (UniProt Q07869). Put plainly: qHTS assay for small molecule agonists of the peroxisome proliferator-activated receptor alpha (PPARalpha) signaling pathway (AID 651778). Note: % of control where 0% means no effect. Particulars: PathHunter PPARalpha complementation, chemiluminescence, 6 h; stronger effect = higher value. An outline of the steps: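 Chemiluminescence from complemented enzyme reported PPARalpha activation in cells after 6 hr of compound treatment at 37 C. The detection reagent was incubated for 60 min at room temperature, and compounds were scored as agonists.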

Assay [16] can be described thus: qHTS assay for small molecule agonists of the antioxidant response element (ARE) signaling pathway measured by Nrf2-dependant transcriptional activity (AID 720636; active = well fitted curve in the direction sought with a large enough effect in the repeat runs; an effect the other way counts as inactive or inconclusive; note: % of control where 0% means no effect). An outline of the steps:
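ARE-luc HepG2 cells carrying an Nrf2-responsive luciferase reporter, in medium with 1% dialyzed FBS, exposed to compound for 16 hr at 37 C, 5% CO2. Luminescence read 30 min after ONE-Glo addition.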

Assay [17] in a line: qHTS assay for small molecule antagonists of the retinoid-related orphan receptor gamma (ROR-gamma) signaling pathway - cell viability counter screen (AID 720652; active = well fitted curve in the direction sought with a large enough effect in the repeat runs; an effect the other way counts as inactive or inconclusive;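 note: CHO reporter cells with doxycycline-induced ROR-gamma expression; series mostly up to about 92 µM; compound exposure lasted 16 hr before ATP read; % is set by controls: 0 for no effect and ±100 for the full control effect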). Put shortly:
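Cytotoxicity is quantified via intracellular ATP (CellTiter-Glo luminescence) in doxycycline-induced CHO ROR response element-luciferase reporter cells treated with compound for 16 hr at 37 C, 5% CO2.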

A short description of assay [18]: qHTS assay for small molecule agonists of the antioxidant response element (ARE) signaling pathway measured by Nrf2-dependant transcriptional activity - cell viability counter screen (AID 720653; active = well fitted curve in the direction sought with a large enough effect in the repeat runs; an effect the other way counts as inactive or inconclusive; note: % is set by controls: 0 for no effect and ±100 for the full control effect). Particulars: ARE-bla HepG2 viability, CellTiter-Glo ATP luminescence, 16 h; stronger effect = lower value. Put shortly: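 Cytotoxicity counter screen: intracellular ATP quantified by CellTiter-Glo luminescence in the same ARE-bla HepG2 plates, after 16 h compound exposure and a 2 h beta-lactamase substrate step.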

Assay [19] can be described thus: qHTS assay for cell viability of HEK293 cells (AID 743288). Note: % is set by controls: 0 for no effect and ±100 for the full control effect; nearly all actives have a fitted effect of over 50% in size. Particulars: ATP luminescence (CellTiter-Glo), 18 h, stronger effect = lower value. An outline of the steps: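 The Tox21 protocol used parental HEK293 cells treated for 18 h at 37 C with compounds delivered by pintool; ATP-coupled luminescence after 30 min at room temperature gave viability.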
The nature of assay [20]: qHTS assay for cell viability of the p53RE-bla HCT-116 cell line (AID 743292). Note: potency is the fitted concentration of half-maximal effect; nearly all actives have a fitted effect of over 55% in size. Put shortly: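 CellSensor p53RE-bla HCT-116 cells (4,000/well) pre-incubated 5 h at 37 C, then exposed to compounds in DMSO for 16 h at 37 C. Viability read as ATP content by CellTiter-Glo luminescence after 30 min at room temperature.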
The nature of assay [21]: Counterscreen qHTS for small molecule stabilizers of the endoplasmic reticulum resident proteome: GLuc-NoTag assay (AID 1508627).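 Note: SH-SY5Y cells given compound then 100 nM thapsigargin to empty ER calcium; series mostly up to about 76 µM; 0% = thapsigargin alone and -100% = DMSO vehicle control.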 An outline of the steps: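 Luminescence of Gaussia luciferase secreted into the medium (coelenterazine, 0.07x final, unlysed cells) was the read-out. Human SH-SY5Y neuroblastoma cells constitutively secreting untagged GLuc received compound for 19 h, then 100 nM thapsigargin for 4 h.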

Assay [22] can be described thus: Confirmatory qHTS for small molecule stabilizers of the endoplasmic reticulum resident proteome: Secreted ER Calcium Modulated Protein (SERCaMP) assay (AID 1508628).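 Note: SH-SY5Y cells given compound 16 h then thapsigargin 100 nM for 4 h; series mostly up to about 76 µM; % is set by controls: 0 for no effect and ±100 for the full control effect; nearly all actives have a fitted effect of over 40% in size.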 An outline of the steps: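 We seeded SH-SY5Y-GLuc-SERCaMP cells, added compounds (three concentrations in the primary run, eleven up to 76.6 uM in confirmation), incubated 16 h, depleted ER calcium with thapsigargin, and read luciferase 4 h later.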

Assay [23] is described as follows: Cell Viability qHTS for small molecule stabilizers of the endoplasmic reticulum resident proteome (AID 1508629).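 Note: human SH-SY5Y neuroblastoma cells carrying the GLuc-SERCaMP reporter; compound exposure about 46 h in total before the viability read; % is set by controls: 0 for no effect and ±100 for the full control effect.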 Particulars: cell viability counter-screen, 100 nM thapsigargin for final 4 h.
Assay [24] deals with Nuclear receptor subfamily 1 group I member 2 (Rattus norvegicus) (UniProt Q9R1A7). Nature of the assay: qHTS assay for small molecule activators of the rat pregnane X receptor (rPXR) signaling pathway (AID 651751; call rule not given here; note: 0% is about no effect). Particulars: rPXR reporter cells, luciferase (One-Glo), 24 h.

Values joined by “and” are separate entries in the source; they are usually repeats but may differ in a detail not shown here. Equal values may be shown once. Results filed as inconclusive are left out. Active and inactive are the calls of the source. Unless noted, calls come from the whole dose curve; as a rule, active = well fitted curve in the direction sought with a large enough effect; inconclusive = small, poorly fitted or top-dose-only effect, or another doubt; inactive = no such curve, though single readings can be large; an effect the other way counts as inactive or inconclusive.

Sequence of Peroxisome proliferator-activated receptor alpha (Homo sapiens) (Q07869 whole entry, looked up): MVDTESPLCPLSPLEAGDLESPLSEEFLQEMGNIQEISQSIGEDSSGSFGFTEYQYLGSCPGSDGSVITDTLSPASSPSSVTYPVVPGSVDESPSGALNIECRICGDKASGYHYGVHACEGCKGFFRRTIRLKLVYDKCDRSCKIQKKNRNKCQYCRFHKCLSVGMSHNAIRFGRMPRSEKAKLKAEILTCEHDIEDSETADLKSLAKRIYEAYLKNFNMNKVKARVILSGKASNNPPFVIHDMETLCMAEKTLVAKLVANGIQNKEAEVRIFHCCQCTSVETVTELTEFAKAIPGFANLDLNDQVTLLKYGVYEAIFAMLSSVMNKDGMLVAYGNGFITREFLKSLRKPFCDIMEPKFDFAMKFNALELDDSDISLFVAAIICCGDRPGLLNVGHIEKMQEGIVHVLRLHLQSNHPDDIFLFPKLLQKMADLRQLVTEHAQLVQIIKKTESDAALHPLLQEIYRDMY
Sequence of Thyroid hormone receptor beta (Homo sapiens) (P10828 whole entry, looked up): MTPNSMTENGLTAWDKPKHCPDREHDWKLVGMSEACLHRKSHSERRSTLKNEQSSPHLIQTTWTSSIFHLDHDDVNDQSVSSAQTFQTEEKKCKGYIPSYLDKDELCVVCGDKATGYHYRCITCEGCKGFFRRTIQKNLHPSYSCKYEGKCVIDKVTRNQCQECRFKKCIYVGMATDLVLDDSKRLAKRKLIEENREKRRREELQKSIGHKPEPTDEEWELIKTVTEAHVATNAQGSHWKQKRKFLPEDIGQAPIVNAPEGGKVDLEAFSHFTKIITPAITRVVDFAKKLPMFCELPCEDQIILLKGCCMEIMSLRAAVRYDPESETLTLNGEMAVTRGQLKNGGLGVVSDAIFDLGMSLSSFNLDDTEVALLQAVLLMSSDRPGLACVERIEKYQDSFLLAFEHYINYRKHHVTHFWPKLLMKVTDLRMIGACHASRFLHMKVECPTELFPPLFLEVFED
Sequence of Retinoic acid receptor RXR-alpha (Homo sapiens) (P19793 whole entry, looked up): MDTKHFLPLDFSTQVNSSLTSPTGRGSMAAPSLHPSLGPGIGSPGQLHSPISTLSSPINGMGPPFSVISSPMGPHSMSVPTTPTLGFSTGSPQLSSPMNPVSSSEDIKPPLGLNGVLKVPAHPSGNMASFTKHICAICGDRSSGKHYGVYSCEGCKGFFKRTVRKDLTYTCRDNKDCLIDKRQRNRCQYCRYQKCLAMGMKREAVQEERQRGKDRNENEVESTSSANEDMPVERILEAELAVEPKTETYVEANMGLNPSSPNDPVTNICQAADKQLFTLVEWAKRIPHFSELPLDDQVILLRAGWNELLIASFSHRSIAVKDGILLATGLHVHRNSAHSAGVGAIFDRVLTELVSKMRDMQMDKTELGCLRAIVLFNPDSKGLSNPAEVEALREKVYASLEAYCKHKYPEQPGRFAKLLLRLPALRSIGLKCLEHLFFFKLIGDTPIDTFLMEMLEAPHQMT
Sequence of Peroxisome proliferator-activated receptor delta (Homo sapiens) (Q03181 whole entry, looked up): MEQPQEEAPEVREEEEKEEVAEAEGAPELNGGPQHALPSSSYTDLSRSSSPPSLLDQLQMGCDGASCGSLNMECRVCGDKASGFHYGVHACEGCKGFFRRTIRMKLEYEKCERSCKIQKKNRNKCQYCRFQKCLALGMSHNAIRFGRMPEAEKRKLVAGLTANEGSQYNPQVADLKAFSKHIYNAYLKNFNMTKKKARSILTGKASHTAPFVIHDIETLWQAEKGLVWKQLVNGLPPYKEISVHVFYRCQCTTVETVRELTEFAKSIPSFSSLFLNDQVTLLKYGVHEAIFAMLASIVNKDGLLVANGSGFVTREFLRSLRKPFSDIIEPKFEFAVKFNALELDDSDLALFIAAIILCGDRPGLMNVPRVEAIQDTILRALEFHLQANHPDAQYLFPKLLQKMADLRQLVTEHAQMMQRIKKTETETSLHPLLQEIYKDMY
Sequence of Vitamin D3 receptor (Homo sapiens) (P11473 whole entry, looked up): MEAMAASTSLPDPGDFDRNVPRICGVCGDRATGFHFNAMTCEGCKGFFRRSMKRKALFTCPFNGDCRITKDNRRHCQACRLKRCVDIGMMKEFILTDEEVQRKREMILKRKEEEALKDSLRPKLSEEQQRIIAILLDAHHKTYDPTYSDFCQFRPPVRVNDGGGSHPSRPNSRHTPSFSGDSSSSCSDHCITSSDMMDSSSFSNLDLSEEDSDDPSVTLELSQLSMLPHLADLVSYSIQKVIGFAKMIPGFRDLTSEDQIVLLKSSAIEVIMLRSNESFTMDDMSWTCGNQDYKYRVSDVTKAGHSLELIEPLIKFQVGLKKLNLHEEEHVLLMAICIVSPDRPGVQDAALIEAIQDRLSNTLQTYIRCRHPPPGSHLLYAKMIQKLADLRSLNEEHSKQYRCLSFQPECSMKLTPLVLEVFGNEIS
Sequence of Nuclear receptor subfamily 1 group I member 2 (Rattus norvegicus) (Q9R1A7 whole entry, looked up): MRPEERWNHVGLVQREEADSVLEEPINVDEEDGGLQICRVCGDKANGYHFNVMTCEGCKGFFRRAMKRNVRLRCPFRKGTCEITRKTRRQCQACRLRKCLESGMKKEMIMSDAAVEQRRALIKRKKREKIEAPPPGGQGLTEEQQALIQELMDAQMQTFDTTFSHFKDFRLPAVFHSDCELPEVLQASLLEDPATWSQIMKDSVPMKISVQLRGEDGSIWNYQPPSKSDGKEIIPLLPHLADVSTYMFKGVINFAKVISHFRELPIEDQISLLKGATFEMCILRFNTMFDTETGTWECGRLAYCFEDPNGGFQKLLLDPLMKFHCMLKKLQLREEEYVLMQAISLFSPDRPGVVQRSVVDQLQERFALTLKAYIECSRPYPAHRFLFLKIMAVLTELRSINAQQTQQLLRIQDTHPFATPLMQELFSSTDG
Sequence of Voltage-gated inwardly rectifying potassium channel KCNH2 (Homo sapiens) (Q12809 whole entry, looked up): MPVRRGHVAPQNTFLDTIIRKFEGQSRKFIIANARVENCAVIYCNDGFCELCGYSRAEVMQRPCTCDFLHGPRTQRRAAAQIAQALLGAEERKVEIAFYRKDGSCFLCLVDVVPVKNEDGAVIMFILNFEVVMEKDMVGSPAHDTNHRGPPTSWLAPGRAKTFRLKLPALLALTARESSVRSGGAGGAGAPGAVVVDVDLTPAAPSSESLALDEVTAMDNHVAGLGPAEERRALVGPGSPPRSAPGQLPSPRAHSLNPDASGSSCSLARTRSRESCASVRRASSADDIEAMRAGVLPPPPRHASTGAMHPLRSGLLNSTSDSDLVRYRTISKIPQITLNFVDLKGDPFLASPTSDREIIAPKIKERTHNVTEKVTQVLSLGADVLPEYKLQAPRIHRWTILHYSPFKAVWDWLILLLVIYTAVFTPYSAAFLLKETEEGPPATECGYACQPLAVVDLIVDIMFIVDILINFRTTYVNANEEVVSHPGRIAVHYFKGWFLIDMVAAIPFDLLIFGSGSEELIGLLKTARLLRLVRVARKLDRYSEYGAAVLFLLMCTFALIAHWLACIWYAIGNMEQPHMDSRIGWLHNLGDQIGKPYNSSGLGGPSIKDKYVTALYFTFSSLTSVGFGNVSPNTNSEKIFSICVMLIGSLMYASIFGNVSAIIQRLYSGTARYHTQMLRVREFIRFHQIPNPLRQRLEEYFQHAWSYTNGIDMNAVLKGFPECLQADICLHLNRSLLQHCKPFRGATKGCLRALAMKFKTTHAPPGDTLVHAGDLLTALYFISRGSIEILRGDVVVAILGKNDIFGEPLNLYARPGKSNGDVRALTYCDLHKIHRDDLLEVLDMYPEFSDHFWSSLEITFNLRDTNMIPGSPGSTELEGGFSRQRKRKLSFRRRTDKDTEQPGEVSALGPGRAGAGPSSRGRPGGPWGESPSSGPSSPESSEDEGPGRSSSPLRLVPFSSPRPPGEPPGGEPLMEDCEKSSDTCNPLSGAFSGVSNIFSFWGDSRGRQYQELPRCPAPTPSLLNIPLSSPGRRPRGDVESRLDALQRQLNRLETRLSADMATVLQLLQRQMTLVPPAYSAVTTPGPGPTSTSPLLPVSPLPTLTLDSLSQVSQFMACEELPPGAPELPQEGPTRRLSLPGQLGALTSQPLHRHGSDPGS
Sequence of Tumor necrosis factor (Homo sapiens) (P01375 whole entry, looked up): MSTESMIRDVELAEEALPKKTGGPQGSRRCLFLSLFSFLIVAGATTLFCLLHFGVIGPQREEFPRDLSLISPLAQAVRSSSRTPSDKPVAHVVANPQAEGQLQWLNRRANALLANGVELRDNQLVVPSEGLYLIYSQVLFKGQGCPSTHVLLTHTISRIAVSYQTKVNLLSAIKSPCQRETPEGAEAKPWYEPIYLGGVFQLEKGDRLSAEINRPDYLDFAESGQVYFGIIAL

Turning to `CC(C)(c1cc(Br)c(O)c(Br)c1)c1cc(Br)c(O)c(Br)c1`, the max response in assay [1] is -3.55% and -29% and 5.87%; in assay [5] it was 4.03% and -9.48% and 2.35%; in [15], -7.23% (inactive) and -3.95% (inactive) and -1.86% (inactive); in [18], 4.4% (inactive) and -1.06% (inactive) and -0.187% (inactive); in assay [19], 5.04% (inactive) and -1.46% (inactive) and -3.35% (inactive); in assay [23] it was 18.1% (inactive) and 32.8% (inactive) and -0.114% (inactive). The max response in assay [24] was 4.59% (inactive) and 7.9% (inactive) and 1.02% (inactive). Also, the call in [2], in assay [3], in [4], in [6], in assay [7] and in assay [14] was inactive. Also, the call in assay [16] and in [17] was inactive. Besides, the Potency entry in assay [8], in assay [13], in assay [21] and in assay [22] was “inactive” throughout. Also, the Potency in [9] was 29.8 µM (active) and 23.7 µM (active) and 48.6 µM (active); in assay [10] it was 28.2 µM (active); in [12], 18.8 µM (active); in assay [20], 44.7 µM (active). In assay [11], the activation was 2.39% (inactive) and 3.54% (inactive) and 2.16% (inactive).

Values taken from PubChem BioAssay (NCATS).
